The structures appear in SMILES notation. ± gives the standard deviation of the averaged measurements.

Here are results for six compounds from the supplement of paper PMC9262897, “Low-cost anti-mycobacterial drug discovery using engineered E. coli” (Nature Communications, 2022).

Holding throughout (assay): growth (OD600 after 10 h); higher = more growth (less inhibition)
The test system of assay [1] is E. coli TESEC Alr+ wild-type control. To be noted: compound 0.1 mM; raw OD600 reference: median of DMSO wells 0.241, cell-free background 0.041. The procedure: (§1)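 TESEC Mtb Alr E. coli, or the Alr+ wild-type control, in 384-well plates with Prestwick library compounds at 0.1 mM and 1% DMSO, across arabinose induction levels of 1E3 to 1E7 nM. Growth is read as OD600 after 10 h at 37 °C in triplicate biological replicates.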

Assay [2] relates to E. coli TESEC Mtb Alr. As to conditions: compound 0.1 mM. The procedure: as §1
A further assay deals with E. coli TESEC Mtb Asd. To be noted: compound 0.1 mM. Here is the method: (§2)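 TESEC E. coli strains in which the native enzyme is deleted and replaced by arabinose-inducible Mtb Asd, DapB, CysH or TrpD, each grown in its selective medium. Strains were screened against the Prestwick library at 0.1 mM and 1% DMSO in 384-well format at low and high arabinose induction. Growth is read as OD600 after 10 h in triplicate.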

For another assay, the system named is E. coli TESEC Mtb DapB. To be noted: compound 0.1 mM. Here is the method: as §2
Assay [3] deals with E. coli TESEC Mtb Alr. As to conditions: compound 0.1 mM. Here is the method:
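TESEC Mtb Alr E. coli (ΔaraC ΔtolC ΔentC Δalr ΔdadX, arabinose-inducible Mtb Alr) or the Alr+ wild-type control strain, grown in defined M9-fructose medium without D-alanine in 96-well plates with Prestwick library compounds at 0.1 mM and 1% DMSO. Low Alr induction is 0.1 µM arabinose and high induction is 10 mM arabinose.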
The source holds these as a separate data set.

[4] abbreviates: arabinose 1000 nM, raw OD600 reference: median of DMSO wells 0.294, cell-free background 0.041.
The mark [5] stands for this setting: arabinose 10000 nM, raw OD600 reference: median of DMSO wells 0.264, cell-free background 0.041.
Setting [6] is: arabinose 100000 nM, raw OD600 reference: median of DMSO wells 0.201, cell-free background 0.041.
Setting [7] is: arabinose 1000000 nM, raw OD600 reference: median of DMSO wells 0.193, cell-free background 0.041.
[8] abbreviates: arabinose 10000000 nM, raw OD600 reference: median of DMSO wells 0.146, cell-free background 0.041.
The mark [9] stands for this setting: arabinose induction (level): High, raw OD600 reference: median of DMSO wells 0.331, cell-free background 0.041.
Setting [10] is: arabinose induction (level): Low, raw OD600 reference: median of DMSO wells 0.417, cell-free background 0.041.
[11] abbreviates: arabinose induction (level): High, raw OD600 reference: median of DMSO wells […], cell-free background 0.041.
The mark [12] stands for this setting: arabinose induction (level): Low, raw OD600 reference: median of DMSO wells 0.227, cell-free background 0.041.
[13] abbreviates: arabinose 100 nM, raw OD600 reference: median of DMSO wells 0.413, cell-free background 0.052.
The mark [14] stands for this setting: arabinose 10000000 nM, raw OD600 reference: median of DMSO wells […], cell-free background 0.052.

Take `CC1(C)OC(=O)NC1=O` [Dimethadione]: the growth in assay [1] was found to be 0.243 ± 0.0066; in the assay with E. coli TESEC Mtb Alr [2] (setting [4]), 0.295 ± 0.016; in the assay with E. coli TESEC Mtb Alr [2] (setting [5]), 0.2697 ± 0.0012; with E. coli TESEC Mtb Alr [2] (setting [6]), 0.191 ± 0.017; with E. coli TESEC Mtb Alr [2] (setting [7]) it was 0.184 ± 0.0086; in the assay on E. coli TESEC Mtb Alr [2] (setting [8]), 0.139 ± 0.0053. Moreover, the growth came out at 0.292 ± 0.005 in the assay on E. coli TESEC Mtb Asd (setting [9]); 0.414 ± 0.022 with E. coli TESEC Mtb Asd (setting [10]); 0.182 ± 0.0086 in the assay with E. coli TESEC Mtb DapB (setting [11]); 0.199 ± 0.05 in the assay with E. coli TESEC Mtb DapB (setting [12]); 0.406 ± 0.017 in the assay with E. coli TESEC Mtb Alr [3] (setting [13]); 0.347 ± 0.011 with E. coli TESEC Mtb Alr [3] (setting [14]).

As to `CCCCCCCCNC(C)C(O)c1ccc(SC(C)C)cc1` (configuration not stated) [Suloctidil], the growth in assay [1] came out at 0.0763 ± 0.037; with E. coli TESEC Mtb Alr [2] (setting [4]), 0.0398 ± 0.0011; in the assay with E. coli TESEC Mtb Alr [2] (setting [5]), 0.0405 ± 0.00085; in the assay with E. coli TESEC Mtb Alr [2] (setting [6]), 0.0403 ± 0.00044; with E. coli TESEC Mtb Alr [2] (setting [7]) it was 0.0856 ± 0.078; with E. coli TESEC Mtb Alr [2] (setting [8]), 0.0896 ± 0.085. The growth in the assay with E. coli TESEC Mtb Asd (setting [9]) turned out to be 0.191 ± 0.016; in the assay with E. coli TESEC Mtb Asd (setting [10]), 0.162 ± 0.074; in the assay on E. coli TESEC Mtb DapB (setting [11]) it was 0.153 ± 0.023; with E. coli TESEC Mtb DapB (setting [12]), 0.189 ± 0.019; in the assay on E. coli TESEC Mtb Alr [3] (setting [13]) it was 0.0587 ± 0.0041; in the assay with E. coli TESEC Mtb Alr [3] (setting [14]), 0.0516 ± 0.00081.

On to `CC1CS(=O)(=O)CCN1/N=C/c1ccc([N+](=O)[O-])o1` (configuration not stated) [Nifurtimox], for which the growth in assay [1] was 0.04547 ± 0.00025; in the assay on E. coli TESEC Mtb Alr [2] (setting [4]) it was 0.0539 ± 0.0037; in the assay with E. coli TESEC Mtb Alr [2] (setting [5]) it was 0.04127 ± 0.00031; in the assay with E. coli TESEC Mtb Alr [2] (setting [6]) it was 0.0564 ± 0.0035; in the assay on E. coli TESEC Mtb Alr [2] (setting [7]), 0.0414 ± 0.00017; in the assay with E. coli TESEC Mtb Alr [2] (setting [8]) it was 0.0554 ± 0.00081. The growth in the assay on E. coli TESEC Mtb Asd (setting [9]) was 0.212 ± 0.049; in the assay on E. coli TESEC Mtb Asd (setting [10]), 0.237 ± 0.017; with E. coli TESEC Mtb DapB (setting [11]) it was 0.188 ± 0.029; with E. coli TESEC Mtb DapB (setting [12]), 0.251 ± 0.019; with E. coli TESEC Mtb Alr [3] (setting [13]) it was 0.0469 ± 0.00035; in the assay with E. coli TESEC Mtb Alr [3] (setting [14]) it was 0.0644 ± 0.012.

On to `CO[C@H]1C[C@H](O[C@H]2[C@H](C)[C@@H](O[C@@H]3O[C@H](C)C[C@H](N(C)C)[C@H]3OC(C)=O)[C@@H](C)C[C@@]3(CO3)C(=O)[C@H](C)[C@@H](OC(C)=O)[C@@H](C)[C@@H](C)OC(=O)[C@@H]2C)O[C@@H](C)[C@@H]1OC(C)=O` [Troleandomycin], for which the growth was 0.0738 ± 0.00081 in assay [1]; 0.0647 ± 0.0085 with E. coli TESEC Mtb Alr [2] (setting [4]); 0.0495 ± 0.0021 with E. coli TESEC Mtb Alr [2] (setting [5]); 0.0702 ± 0.0019 in the assay with E. coli TESEC Mtb Alr [2] (setting [6]); 0.04923 ± 0.00025 with E. coli TESEC Mtb Alr [2] (setting [7]); 0.0672 ± 0.00087 with E. coli TESEC Mtb Alr [2] (setting [8]). Further, the growth in the assay on E. coli TESEC Mtb Asd (setting [9]) is 0.15 ± 0.012; in the assay with E. coli TESEC Mtb Asd (setting [10]) it was 0.145 ± 0.0075; with E. coli TESEC Mtb DapB (setting [11]), 0.165 ± 0.0054; in the assay with E. coli TESEC Mtb DapB (setting [12]), 0.156 ± 0.0093; in the assay on E. coli TESEC Mtb Alr [3] (setting [13]) it was 0.112 ± 0.02; with E. coli TESEC Mtb Alr [3] (setting [14]) it was 0.0707 ± 0.017.

On to `OCCN(CCO)c1nc(N2CCCCC2)c2nc(N(CCO)CCO)nc(N3CCCCC3)c2n1` [Dipyridamole], for which the growth in assay [1] was determined as 0.0642 ± 0.0085; in the assay on E. coli TESEC Mtb Alr [2] (setting [4]) it was 0.0575 ± 0.0086; in the assay on E. coli TESEC Mtb Alr [2] (setting [5]), 0.0482 ± 0.0011; in the assay with E. coli TESEC Mtb Alr [2] (setting [6]), 0.0725 ± 0.015; in the assay on E. coli TESEC Mtb Alr [2] (setting [7]), 0.05417 ± 0.00046; with E. coli TESEC Mtb Alr [2] (setting [8]) it was 0.135 ± 0.016. Further, the growth with E. coli TESEC Mtb Asd (setting [9]) was 0.079 ± 0.002; in the assay with E. coli TESEC Mtb Asd (setting [10]), 0.0913 ± 0.034; with E. coli TESEC Mtb DapB (setting [11]), 0.195 ± 0.035; with E. coli TESEC Mtb DapB (setting [12]), 0.205 ± 0.033; in the assay with E. coli TESEC Mtb Alr [3] (setting [13]) it was 0.068 ± 0.006; with E. coli TESEC Mtb Alr [3] (setting [14]), 0.0709 ± 0.0012.

As to `NC(=O)OCC(O)COc1ccc(Cl)cc1` (configuration not stated) [Chlorphensin carbamate], the growth in assay [1] worked out at 0.251 ± 0.011; with E. coli TESEC Mtb Alr [2] (setting [4]), 0.287 ± 0.016; with E. coli TESEC Mtb Alr [2] (setting [5]) it was 0.2846 ± 0.0028; with E. coli TESEC Mtb Alr [2] (setting [6]), 0.245 ± 0.022; with E. coli TESEC Mtb Alr [2] (setting [7]), 0.2014 ± 0.002; with E. coli TESEC Mtb Alr [2] (setting [8]), 0.162 ± 0.0045. The growth in the assay with E. coli TESEC Mtb Asd (setting [9]) worked out at 0.364 ± 0.046; with E. coli TESEC Mtb Asd (setting [10]) it was 0.379 ± 0.024; in the assay on E. coli TESEC Mtb DapB (setting [11]), 0.214 ± 0.014; in the assay with E. coli TESEC Mtb DapB (setting [12]), 0.279 ± 0.041; in the assay with E. coli TESEC Mtb Alr [3] (setting [13]) it was 0.416 ± 0.019; in the assay on E. coli TESEC Mtb Alr [3] (setting [14]), 0.366 ± 0.023.
